Laboratory results reported in PubChem BioAssay AID588343 (Broad Institute, 2011).
Hit rate of the full screen: of about 1,200 compounds, about 650 (54%) were called active. Roughly 5% stayed inconclusive and do not appear here.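 The calls were made as follows: active = signal-lowering curve whose fitted half-maximal concentration is at or below ten times the top valid dose tested; inconclusive = flat curve with 30 to 70% inhibition, or poor fit; inactive = signal increase, flat within 30%, or potency beyond limit.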 So high a share suggests a set chosen from earlier hits. These entries were drawn from the full list. Entries with a potency or affinity are not part of this list.

Assay: inhibitors of LMP1-driven NF-kB reporter, dose response, cell-based, HEK293, luciferase, cherry-pick (AID 588343);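 also: 0% = median of neutral control wells and -100% = MG132 positive control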
Details: HEK293 LMP1 TES2 NF-kB luciferase reporter, 16 h; series mostly up to 35 µM; activity change, negative = inhibition: at the top concentration

Activity change, negative = inhibition, inactive:
C=CCN1CCc2cc(O)c(O)cc2C(c2ccccc2)C1 (stereo unspecified) -0.248%, Cc1ccc(C)c(S(=O)(=O)N2CCN(C(=O)c3ccc(C)s3)CC2)c1 -14.8%, COc1ccccc1-c1ccccc1C1=CC(=O)CC(C)(C)C1=O 20.8%, CCOC(=O)N1CCN(C(=O)C2CCC(=O)N(Cc3ccccc3OC)C2)CC1 (stereo unspecified) 7.61%, COc1ccc(C(=O)NCCN2CCOCC2)cc1[N+](=O)[O-] 6.07%, CNC(=O)c1[nH]cnc1C(=O)N[C@@H](CCCCNC(=O)OC(C)(C)C)C(=O)OC(C)(C)C 34%, Cc1cccc(C)c1Nc1nc2ccccc2o1 2.89%, OCc1cc(C(O)CNCCCCCCOCCCCc2ccccc2)ccc1O (stereo unspecified) 6.71%, COc1ccccc1NC(=O)c1c(Nc2ccccc2C)sc(C(=O)Nc2cccc(Cl)c2)c1N 3.23%, O=C(OCc1nc2ccccc2s1)[C@@H]1CCCN1S(=O)(=O)c1ccccc1F 8.66%, C[C@@H](OC(=O)c1[nH]cnc1C(=O)N1CCc2ccccc2C1)c1ccccc1 5.49%, O=C(Nc1ccc(Cl)cc1)c1ccco1 2.2%, CSCCC(NC(=O)c1ccco1)C(=O)OCC(=O)Nc1ncc(Cl)c(C)c1Cl (stereo unspecified) 5.14%, C[C@H]1C[C@H]2[C@@H]3CCC4=CC(=O)C=C[C@]4(C)[C@@]3(F)[C@@H](O)C[C@]2(C)[C@@]1(O)C(=O)CO -27.3%, CCn1c(CCNC(=O)c2ccc(OC)cc2)nnc1SCc1ccc(Cl)cc1Cl -10.7%, CCC(Oc1ccccc1)C(=O)NC1CCSC1=O (stereo unspecified) 0.894%, CC1=C(C)C(OCCCl)N(c2cc(O)c(Cl)cc2F)C1=O (stereo unspecified) -1.48%, CC(C)Cc1ccc([C@H](C)C(=O)O)cc1 10.3%, O=C(C[n+]1ccccc1)N/N=C/c1ccc(O)cc1 12.7%, Cc1ccc(CNC(=O)C2CCN(S(=O)(=O)c3c(C)noc3/C=C/c3ccco3)CC2)cc1 23.8%, C[C@@H]1CN([C@@H](C)CO)C(=O)c2cc(NC(=O)Nc3ccccc3)ccc2O[C@H]1CN(C)C(=O)Nc1cccc2ccccc12 -8.5%, O=C(NN1C(=O)C2C3C=CC(C4CC34)C2C1=O)c1cccc(Cl)c1 (stereo unspecified) 2.66%, Nc1ccn(C2CCCO2)c(=O)n1 (stereo unspecified) -9.64%, NC(=O)c1ncn([C@@H]2O[C@H](CO)[C@@H](O)[C@H]2O)n1 44.1%, Nc1ccc(CCNc2ncnc3c2ncn3[C@@H]2O[C@H](CO)[C@@H](O)[C@H]2O)cc1 -19.4%, CCOc1ccccc1/C=C/c1onc(C)c1S(=O)(=O)N1CCC(C(=O)N(CC)CC)CC1 -2.53%, CCCC(=O)NCCCc1nc2ccccc2n1C -6.19%, COc1nc(Nc2nc3ccccc3c(=O)[nH]2)nc2ccc(C)cc12 63.8%, COc1c(S(=O)(=O)N2CCN(c3ccc(F)cc3)CC2)ccc(Cl)c1Cl 0.418%, O=C(CCCOc1ccccc1)N1CCN(c2ccccc2)CC1 -13.6%, Cc1ccc(NC(=S)Nc2cccc(S(=O)(=O)Nc3c(C)n(C)n(-c4ccccc4)c3=O)c2)cc1 -6.17%, Cc1cccc(NC(=O)Nc2c(C)n(C)n(-c3ccccc3)c2=O)c1C 2.9%, C/C(=N\NS(=O)(=O)c1ccc([N+](=O)[O-])cc1)c1cccs1 28.1%, O=C(CCNc1cccc(F)c1)c1cc2ccccc2o1 -15.8%, Cc1ccccc1CC(=O)NCc1cccnc1 2.8%, COc1ccc(-c2ccc3c(c2)S(=O)(=O)c2cccc(C(=O)NCc4cc(C)oc4C(F)(F)F)c2C3=O)cc1OC 64.1%, Cc1ccc(N2CCCCn3c2nc2c3c(=O)n(CC(=O)O)c(=O)n2C)cc1 1.98%, Cc1ccnc(N/C=C(/NC(=O)c2ccccc2)C(=O)N/N=C\c2ccc(F)cc2)n1 -17.7%, COc1ccc(-c2cc(C(F)(F)F)n3nc(C(=O)N4CCOCC4)nc3n2)cc1 -11.3%, O=C(Nc1nnc(N2CCCCCC2)s1)c1cc(-c2ccc(Br)cc2)on1 -2.98%, COCCCNC(=O)CN1C(=O)COc2ccc(S(=O)(=O)N3CCOCC3)cc21 7.21%, CCCSc1nc2cc(S(=O)(=O)N3CCOCC3)ccc2n1CC 13.1%, CN(C)CCN(Cc1ccc(Cl)cc1)c1ccccn1 17.7%, COc1ccc(CC(C)NCC(O)c2ccc(O)c(NC=O)c2)cc1 (stereo unspecified) 22.3%, CCOC(=O)C1=C(C)NC(C)=C(C(=O)OCC)C1c1cn(-c2ccccc2)nc1-c1ccco1 26.1%, O=C(CSc1nnc(-c2cccc(S(=O)(=O)N3CCOCC3)c2)n1C1CCCCCC1)NCc1ccccc1 14.6%, O=C(Nc1cc(S(=O)(=O)N2CCOCC2)ccc1Cl)c1ccncc1 -7.69%, N=c1c(-c2nc3ccccc3[nH]2)cc(C(=O)c2cccs2)nn1-c1ccccc1 42.9%, Cc1cc(NC(=O)c2ccc(C)s2)n(-c2nc3ccccc3[nH]2)n1 1.12%, CCCC(=O)NCCCc1nc2ccccc2[nH]1 -10.5%, O=c1cc(Cl)nc2ccccn12 -6.86%, COc1ccc2[nH]c3c(=O)n(CCCCC(=O)N4CCC(C(N)=O)CC4)c(=S)[nH]c3c2c1 4.91%, O=C(Cc1ccc(Cl)cc1)NCC(=O)N1CCCCC1 -5.16%, Cc1ccccc1N(C(=O)c1snc(C(N)=O)c1N)C(C(=O)NC1CCCCC1)c1ccc(O)cc1 (stereo unspecified) 47.4%, S=C1SCN(Cc2ccccc2)CN1Cc1ccco1 -12.8%, CCOc1cc(/C=C2/C(=N)N3N=C(CC)SC3=NC2=O)ccc1OC(=O)c1ccco1 -2.03%, CC(=O)Oc1ccc(C(=O)Nc2cccnc2)cc1 11%, COc1ccc(CCC(=O)Nc2ccc(C)c([N+](=O)[O-])c2)cc1 3.84%, O=C(COc1ccc2ccccc2c1)NCCNC(=O)COc1ccc2ccccc2c1 33.9%, CNC(=O)C1=NCCCc2cc(OC)c(OC)cc21 -2.99%, O=C(NC1CCCCC1)N1CCN(c2ccc([N+](=O)[O-])cc2)CC1 -12.7%, COc1ccc(-n2nc(C(=O)c3cccs3)cc(-c3nc4ccccc4[nH]3)c2=N)cc1 3.98%, CNC(=S)N1N=C(c2cccs2)CC1c1ccc(F)cc1 (stereo unspecified) 22.4%, O=C(CN1C(=O)C2C3C=CC(C3)C2C1=O)NCCC1=CCCCC1 (stereo unspecified) 21.8%, O=C(CN(Cc1cccs1)C(=O)CNS(=O)(=O)c1ccccc1)NCc1ccco1 5.03%, O=C(COC(=O)c1ccc(S(=O)(=O)NCc2ccco2)cc1)Nc1ccc(Cl)cn1 -7.56%
